Laboratory results taken from PubChem BioAssay AID1159580 (chemical genetic matrix, 2015).
Several values for one entry are separate records, joined by “and”; a condition that tells them apart may be missing. Equal values may be shown once. The campaign covered roughly 5,500 compounds. About 2,000 (36%) were called active. Another 18% or so got no clear call; they are omitted. Rule as the data show it: active = normalized growth mostly below about 0.91 (no sharp cut-off); inconclusive = no clear call, values can overlap the other calls; inactive = mostly above about 0.92. The list shows a part of the results.

Assay: chemical genetic growth profiling, strain panel (AID 1159580);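 also: tested at 20 µM; growth read once vehicle control cultures reached saturation at 30 °C; 1 = growth at the plate median or of vehicle wells; lower values mean less growth of the strain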
Conditions: S. cerevisiae deletion strains, growth OD

Measured: normalized growth

CCCCCCCCCCCCCCCC(=O)OC/C=C(C)/C=C/C=C(C)/C=C/C1=C(C)CCCC1(C)C
inactive: locus YAL013W, strain DEP1, hits give low values 0.994 | locus YAL021C, strain ccr4, hits give low values 1.04 | locus YAL026C, strain drs2, hits give low values 1.02 | locus YAL030W, strain snc1, hits give low values 1.03 | locus YBL061C, strain skt5, hits give low values 1.02 | locus YBR009C, strain hhf1, hits give low values 0.995 | locus YBR021W, strain FUR4, hits give low values 0.977 | locus YBR023C, strain chs3, hits give low values 1 | locus YBR171W, strain sec66, hits give low values 1.02 | locus YBR229C, strain ROT2, hits give low values 0.992 | locus YBR231C, strain swc5, hits give low values 0.931 | locus YBR279W, strain paf1, hits give low values 1.01 | locus YCL011C, strain gbp2, hits give low values 1 | locus YCL016C, strain dcc1, hits give low values 1 | locus YCL029C, strain bik1, hits give low values 0.999 | locus YCL069W, strain vba3, hits give low values 1.01 | locus YCR088W, strain abp1, hits give low values 1.02 | locus YDL005C, strain med2, hits give low values 1.03 | locus YDL035C, strain GPR1, hits give low values 0.978 | locus YDL040C, strain nat1, hits give low values 1.01 | locus YDL074C, strain BRE1, hits give low values 1 | locus YDL101C, strain DUN1, hits give low values 0.993 | locus YDL185W, strain tfp1, hits give low values 0.992 | locus YDL192W, strain arf1, hits give low values 0.994 | locus YDR001C, strain nth1, hits give low values 1.02 | locus YDR069C, strain doa4, hits give low values 1 | locus YDR101C, strain arx1, hits give low values 1.02 | locus YDR137W, strain rgp1, hits give low values 1.03 | locus YDR150W, strain NUM1, hits give low values 1 | locus YDR159W, strain sac3, hits give low values 0.963 | locus YDR162C, strain NBP2, hits give low values 0.973 | locus YDR195W, strain ref2 1.04 | locus YDR297W, strain sur2, hits give low values 1.03 | locus YDR318W, strain mcm21, hits give low values 0.999 | locus YDR334W, strain swr1, hits give low values 1.03 | locus YDR335W, strain msn5, hits give low values 1.04 | locus YDR388W, hits give low values 1.02 | locus YDR392W, strain spt3, hits give low values 1.05 | locus YDR502C, strain sam2, hits give low values 0.994 | locus YEL003W, strain gim4, hits give low values 1.01 | locus YEL037C, strain rad23, hits give low values 1.02 | locus YEL061C, strain CIN8 (second series), hits give low values 1.02 | locus YEL061C, strain CIN8, hits give low values 0.993 | locus YER015W, strain faa2, hits give low values 1.02 | locus YER016W, strain bim1, hits give low values 1.02 | locus YER110C, hits give low values 0.985 | locus YER111C, strain swi4, hits give low values 1.02 | locus YER155C, strain BEM2 (second series), hits give low values 1.03 | locus YER155C, strain BEM2, hits give low values 0.998 | locus YER167W, strain BCK2, hits give low values 0.989 | locus YFR010W, strain ubp6, hits give low values 1.03 | locus YGL078C, strain dbp3, hits give low values 0.993 | locus YGL086W, strain mad1, hits give low values 1.01 | locus YGL167C, strain pmr1, hits give low values 1.02 | locus YGL173C, strain kem1, hits give low values 1.01 | locus YGL227W, strain vid30, hits give low values 1.01 | locus YGL240W, strain doc1, hits give low values 1.03 | locus YGL248W, strain PDE1, hits give low values 1 | locus YGL253W, strain hxk2, hits give low values 0.976 | locus YGR135W, strain pre9, hits give low values 0.929 | locus YGR252W, strain gcn5, hits give low values 1.04 | locus YHR013C, strain ard1, hits give low values 1.05 | locus YHR027C, strain rpn1, hits give low values 0.969 | locus YHR030C, strain SLT2, hits give low values 0.995 and 0.963 | locus YHR079C, strain IRE1 (second series), hits give low values 1.01 | locus YHR079C, strain IRE1, hits give low values 0.925 | locus YHR094C, strain hxt1, hits give low values 0.983 | locus YHR129C, strain ARP1, hits give low values 0.999 | locus YHR142W, strain chs7, hits give low values 1.01 | locus YHR200W, strain rpn10, hits give low values 0.998 | locus YIL066C, strain RNR3, hits give low values 0.987 | locus YIL073C, strain SPO22, hits give low values 0.879 | locus YIL125W, strain kgd1, hits give low values 0.992 | locus YIR030C, strain dcg1, hits give low values 0.989 | locus YJL092W, strain hpr5, hits give low values 1.02 | locus YJL095W, strain BCK1 (second series), hits give low values 1.03 | locus YJL095W, strain BCK1, hits give low values 0.995 and 0.989 | locus YJL115W, strain asf1, hits give low values 1.02 | locus YJL129C, strain trk1, hits give low values 1.04 | locus YJL134W, strain LCB3, hits give low values 0.991 | locus YJL154C, strain vps35, hits give low values 1.02 | locus YJL164C, strain tpk1, hits give low values 0.996 | locus YJL166W, strain qcr8, hits give low values 1.04 | locus YJL168C, strain set2, hits give low values 0.994 | locus YJL187C, strain SWE1 (second series), hits give low values 1.01 | locus YJL187C, strain SWE1, hits give low values 1.03 | locus YJR043C, strain POL32, hits give low values 0.995 | locus YJR066W, strain TOR1, hits give low values 0.901 | locus YKL009W, strain mrt4, hits give low values 0.993 | locus YKL068W, hits give low values 0.985 | locus YKL085W, strain MDH1 (second series), hits give low values 0.985 | locus YKL085W, strain MDH1, hits give low values 0.985 | locus YKL160W, strain elf1, hits give low values 1.02 | locus YKL190W, strain CNB1, hits give low values 0.998 | locus YKR001C, strain vps1, hits give low values 0.991 | locus YKR026C, strain gcn3, hits give low values 1.03 | locus YKR091W, strain srl3, hits give low values 1.01 | locus YLL001W, strain dnm1, hits give low values 1.01 | locus YLL026W, hits give low values 0.975 | locus YLL041C, strain sdh2, hits give low values 1.02 | locus YLR027C, strain aat2, hits give low values 1.01 | locus YLR039C, strain RIC1, hits give low values 1 | locus YLR058C, strain SHM2, hits give low values 0.988 | locus YLR102C, strain apc9, hits give low values 0.993 | locus YLR113W, strain HOG1, hits give low values 0.99 | locus YLR221C, strain rsa3, hits give low values 0.98 | locus YLR258W, strain gsy2, hits give low values 1 | locus YLR262C, strain YPT6 (second series), hits give low values 1.01 | locus YLR262C, strain YPT6, hits give low values 1.04 | locus YLR268W, strain sec22, hits give low values 0.996 | locus YLR320W, strain mms22, hits give low values 1 | locus YLR330W, strain CHS5, hits give low values 0.993 | locus YLR342W, strain FKS1 (second series), hits give low values 0.993 | locus YLR342W, strain FKS1, hits give low values 1.02 | locus YLR357W, strain rsc2, hits give low values 0.994 | locus YLR370C, strain arc18, hits give low values 1.02 | locus YLR371W, strain rom2, hits give low values 1 | locus YLR384C, strain iki3, hits give low values 1.02 | locus YLR418C, strain cdc73, hits give low values 0.922 | locus YML016C, strain PPZ1, hits give low values 0.994 | locus YML032C, strain rad52, hits give low values 1.01 | locus YML120C, strain ndi1, hits give low values 1.05 | locus YML124C, strain tub3, hits give low values 0.993 | locus YMR058W, strain fet3, hits give low values 0.999 | locus YMR078C, strain ctf18, hits give low values 0.996 | locus YMR125W, strain sto1, hits give low values 1.01 | locus YMR129W, hits give low values 1.01 | locus YMR205C, strain PFK2, hits give low values 1.01 | locus YMR223W, strain ubp8, hits give low values 0.959 | locus YMR231W, strain pep5, hits give low values 1.02 | locus YMR263W, strain SAP30, hits give low values 1 | locus YMR307W, strain GAS1, hits give low values 1 | locus YNL067W, strain RPL9B, hits give low values 1.02 | locus YNL071W, strain lat1, hits give low values 0.97 | locus YNL153C, strain GIM3, hits give low values 1.04 | locus YNL183C, strain NPR1, hits give low values 0.967 | locus YNL209W, strain ssb2, hits give low values 0.991 | locus YNL233W, strain BNI4, hits give low values 0.994 | locus YNL248C, strain rpa49, hits give low values 1.05 | locus YNL250W, strain rad50, hits give low values 1.01 | locus YNL271C, strain bni1, hits give low values 0.995 | locus YNL298W, strain CLA4, hits give low values 1 | locus YNL307C, strain MCK1, hits give low values 0.989 | locus YNL322C, strain KRE1 (second series), hits give low values 1.04 | locus YNR049C, strain mso1, hits give low values 1.02 | locus YNR052C, strain pop2, hits give low values 0.998 | locus YOL012C, strain htz1 0.785 | locus YOL147C, strain pex11, hits give low values 0.991 | locus YOR001W, strain rrp6, hits give low values 1.05 | locus YOR061W, strain CKA2, hits give low values 0.99 | locus YOR069W, strain VPS5, hits give low values 0.992 | locus YOR070C, strain gyp1, hits give low values 1.01 | locus YOR080W, strain dia2, hits give low values 1.02 | locus YOR083W, strain WHI5, hits give low values 0.984 | locus YOR106W, strain vam3, hits give low values 0.962 | locus YOR136W, strain idh2, hits give low values 1 | locus YOR144C, strain elg1, hits give low values 0.99 | locus YOR184W, strain ser1, hits give low values 0.991 | locus YOR231W, strain MKK1, hits give low values 0.974 | locus YOR265W, strain rbl2, hits give low values 1.02 | locus YOR270C, strain vph1, hits give low values 1.05 | locus YOR290C, strain snf2, hits give low values 1.03 | locus YOR316C, strain cot1, hits give low values 0.992 | locus YPL051W, strain arl3, hits give low values 1.02 | locus YPL078C, strain atp4, hits give low values 1.01 | locus YPL106C, strain sse1, hits give low values 1.07 | locus YPL240C, strain hsp82, hits give low values 1.01 | locus YPL256C, strain CLN2, hits give low values 0.916 | locus YPR119W, strain clb2, hits give low values 0.998 | locus YPR141C, strain kar3, hits give low values 0.983 | locus YPR163C, strain tif3, hits give low values 1 | locus YPR167C, strain met16, hits give low values 0.992 | strain wtn01, hits give low values 0.972
